FLuc modulator: qHTS profiling assay for firefly luciferase inhibitor/activator using purifed enzyme and Km concentrations of substrates (counterscreen for miR-21 project); Luciferin 4-monooxygenase (Photinus pyralis), P08659; purified FLuc, Km substrates, luminescence inhibition; Potency, µM (top dose mostly 57.5 µM), hits mostly inhibitors; hit rate 6.9% among 360,000; AID 588342, 2011; note: nearly all actives have a fitted effect of over 55% in size
Target sequence (P08659 whole entry, looked up): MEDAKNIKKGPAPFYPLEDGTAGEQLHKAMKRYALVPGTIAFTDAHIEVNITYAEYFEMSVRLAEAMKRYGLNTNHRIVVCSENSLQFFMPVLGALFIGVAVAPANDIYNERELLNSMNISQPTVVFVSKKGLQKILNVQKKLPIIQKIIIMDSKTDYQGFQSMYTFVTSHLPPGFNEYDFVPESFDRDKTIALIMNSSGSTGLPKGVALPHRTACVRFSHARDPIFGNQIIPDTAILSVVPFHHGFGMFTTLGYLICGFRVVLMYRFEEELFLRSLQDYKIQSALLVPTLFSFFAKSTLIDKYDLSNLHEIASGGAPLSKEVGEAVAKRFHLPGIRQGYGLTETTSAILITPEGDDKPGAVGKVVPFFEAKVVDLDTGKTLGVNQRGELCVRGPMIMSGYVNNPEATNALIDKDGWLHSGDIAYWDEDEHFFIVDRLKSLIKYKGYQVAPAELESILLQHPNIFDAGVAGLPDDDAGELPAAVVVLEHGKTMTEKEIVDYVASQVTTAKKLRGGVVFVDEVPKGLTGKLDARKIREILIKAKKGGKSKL
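Biochemical qHTS of compounds, final roughly 60 µM downward over six points, against 10 nM purified firefly luciferase using Km concentrations of substrates (10 uM D-luciferin, 10 uM ATP) in Tris acetate pH 7.5 buffer; luminescence output.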
ELG1 genotox: qHTS screen for small molecules that induce genotoxicity in human embryonic kidney (HEK293T) cells expressing luciferase-tagged ELG1; HEK293T ELG1-luciferase reporter, luminescence, 16 h; Potency, µM (series often up to 46 µM), actives largely listed as activators; hit rate 1.3% among 330,000; AID 504466, 2011; note: nearly all actives have a fitted effect of over 60% in size
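Screening used a luciferase reporter fused to human ELG1 in HEK293T cells. Luminescence was read on a CCD plate imager after 16 hr exposure and 30 min ONE-Glo incubation.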
SMN2 splice up: qHTS Assay for Enhancers of SMN2 Splice Variant Expression | Potency, µM (titrated, usually from 46.1 µM), actives largely listed as activators | HEK293 SMN2-luciferase splicing reporter, luminescence, 30-36 h | hit rate 2.8% among 210,000; note: nearly all actives have a fitted effect of over 55% in size
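qHTS luciferase splicing reporter: luminescence rises when SMN2 exon 7 is included in transfected HEK293 cells. Compound exposure lasted 30-36 h at 37C, with 4.5 mM final sodium butyrate as control, followed by a ONE-Glo read.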
Rab9 prom act: qHTS Assay for Rab9 Promoter Activators | Huh7 Rab9 promoter-luciferase reporter, luminescence, 24 h | Potency, µM (highest dose often 9.22 µM), hits mostly activators | hit rate 2.8% among 320,000; note: nearly all actives have a fitted effect of over 60% in size
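Huh7 cells stably carrying a Rab9 promoter-luciferase reporter, 1500 cells per well in OP-MEM I with 10% FBS, treated with compound 24 hours at 37C. Luciferase activity read by luminescence after 10 minutes with Amplite reagent.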
NPC1 promoter act: qHTS Assay for NPC1 Promoter Activators. hit rate 2.4% among 320,000. Huh7 NPC1 promoter luciferase reporter, 24 h. Potency, µM (titrated, usually from 9.22 µM), most hits filed as activators. AID 485313, 2010; note: nearly all actives have a fitted effect of over 60% in size
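Cells: Huh7 expressing luciferase under the NPC1 promoter, 1500/well. Seeded 2 h, compound added, incubated 24 h at 37 °C. Luciferase reagent, 10 min ambient, then luminescence.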
ELG1 DNA repair: qHTS screen for small molecules that inhibit ELG1-dependent DNA repair in human embryonic kidney (HEK293T) cells expressing luciferase-tagged ELG1 | HEK293T ELG1-luciferase reporter, luminescence, 16 h; DNA damage induced by 5-fluorouridine | Potency, µM (titrated, usually from 46.1 µM), most hits filed as inhibitors | hit rate 2.3% among 330,000 | AID 504467, 2011; note: nearly all actives have a fitted effect of over 55% in size
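Step one: seed 2,000 cells per well. Step two: pin-transfer compound or DMSO alongside 5-fluorouridine. Step three: incubate 16 hr, 37 °C, 5% CO2. Step four: add ONE-Glo, wait 30 min, read luminescence.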
A number is an active result; i = inactive; ? = inconclusive; nt = not tested or not shown; [ ] = another dose, or the depositor's remark. A selection: hits, their analogues and other compounds. The true share with any hit is near 9.2%. Calls come from the whole dose curve; as a rule, active = well fitted curve in the direction sought with a large enough effect; inconclusive = small, poorly fitted or top-dose-only effect, or another doubt; inactive = no such curve, though single readings can be large; an effect the other way counts as inactive or inconclusive.

SMILES	FLuc modulator	ELG1 genotox	SMN2 splice up	Rab9 prom act	NPC1 promoter act	ELG1 DNA repair
N=c1ccn(Cc2c(Cl)cccc2Cl)cc1	i	i	nt	i	i	11.6µM
CCOc1ccc(S(=O)(=O)n2nc(C)c(S(=O)(=O)N3CCOCC3)c2C)cc1	i	i	nt	i	i	i
O=C(NNC(=O)c1cccs1)c1ccc(F)cc1	i	i	nt	i	i	?
CCOC(=O)C1(Cc2ccc(OC)cc2)CCN(C(=O)CCn2cccn2)CC1	?	i	nt	i	i	i
Cn1c(CN2CCCC2)nc2cc(NC(=O)c3ccco3)ccc21	?	15µM	?	?	i	?
O=C1/C(=C/c2cccnc2)SC(=S)N1CCc1ccccc1	11µM	?	nt	i	i	?
O=C(CC(c1cccs1)N1Cc2ccccc2C1=O)Nc1cccc(F)c1 (stereo unspecified)	i	nt	nt	nt	nt	nt
COc1ccc(C(CNC(=O)c2oc3ccccc3c2C)N2CCCC2)cc1 (stereo unspecified)	21µM	i	nt	i	i	i
Cc1cc(NC(=O)c2ccccc2[N+](=O)[O-])ccc1Br	17µM	?	i	?	i	?
CC[C@]12c3[nH]c4cc(-c5ccco5)ccc4c3CCN1C(=O)[C@@H](CC(=O)NCCCn1ccnc1)C[C@@H]2C(=O)N1CCN(C(=O)c2ccco2)CC1	nt	i	nt	nt	nt	i
Cc1ccc(C(=O)NCCc2cccc(Cl)c2)cc1[N+](=O)[O-]	26.9µM	i	i	i	i	?
O=C(NCCCN1CCOCC1)C1CCN(S(=O)(=O)c2ccccc2)CC1	i	i	nt	i	i	i
Cc1ccccc1NC(=O)N1c2ccccc2CC1C (stereo unspecified)	?	i	i	i	i	i
NC(=O)C1CCN(c2nc(-c3ccccc3[N+](=O)[O-])cs2)CC1	i	nt	nt	nt	nt	nt
CCN(CC)S(=O)(=O)c1cccc(C(=O)NCCCn2ccnc2)c1	i	i	nt	i	i	?
CC1Oc2ccccc2C=C1/C=C1/SC(N2CCOCC2)=NC1=O (stereo unspecified)	21µM	i	i	?	i	?
Cn1c(Cc2cccs2)nnc1SCC(=O)N1CCCc2ccccc21	i	i	i	i	i	?
Nc1nc2ccc(C(=O)Nc3ccc(N4CCOCC4)cc3)cc2s1	nt	i	nt	nt	nt	i
Cc1ccc(S(=O)(=O)N2CCC[C@H]2C(=O)OCCN2C(=O)c3ccccc3C2=O)cc1	i	i	nt	i	i	i
Cc1cccc(NC(=O)N2CCC(CN3CCOCC3)CC2)c1C	i	nt	nt	nt	nt	nt
Cc1ccc(NC(=O)C(=O)Nc2ccccn2)cc1	0.54µM	?	1.6µM	0.32µM	?	?
CCc1nnc(NC(=O)CSc2nc(N)c(NC(=O)c3ccc(OC)cc3)c(=O)[nH]2)s1	i	i	nt	i	i	i
O=C(NN=C(Cc1ccccc1)Cc1ccccc1)c1ccc(F)cc1	19µM	i	i	i	i	i
N#Cc1c(N)nc2c(c1-c1ccncc1)CCCCC2	i	i	i	i	i	i
COC(=O)c1ccc(/C=N/NC(=O)c2cccc(F)c2)cc1	i	?	14µM	3.2µM	2µM	?
SMILES	FLuc modulator	ELG1 genotox	SMN2 splice up	Rab9 prom act	NPC1 promoter act	ELG1 DNA repair
COc1ccc(C)cc1NC(=O)CCS(=O)(=O)c1ccc2c(c1)CC(=O)N2C	i	nt	nt	nt	nt	nt
COc1ccc2nc(N3C(=O)CC(Cc4ccc(C)cc4)C3=O)sc2c1 (stereo unspecified)	?	i	i	i	i	i
Cc1ccc2c(CN(C)Cc3cccc(F)c3)cc(=O)oc2c1	10.7µM	?	nt	i[1.84 µM]	?	?
Cc1c(C(=O)N2CCCCCC2)c(S(=O)(=O)Nc2cccc(C#N)c2)c(C)n1C	i	nt	nt	nt	nt	nt
COc1cccc(NC(=O)Nc2ccc(C(C)(C)C)cc2)c1	3µM	i	11µM	?	?	?
NC(=O)c1ccc2nc(NC(=O)c3ccc(N)cc3)sc2c1	3µM	i	?	?	?	?
Cc1ccc(CN2CCSc3ccc(C(=O)NCCc4ccccc4)cc32)cc1	i	nt	13µM	nt	nt	nt
CC(=O)c1ccc(NC(=O)c2cc(-c3ccc(C)s3)nc3ccccc23)cc1	i	nt	i	nt	nt	nt

Assay outcomes from PubChem BioAssay.
